The structures appear in SMILES notation. Activity calls are given as the source filed them. The calls were made as follows: active = hit-call score of the fitted dose curve at least 0.9, where 1 is the maximum; inactive = score below 0.9.

This assay in a line: ATG_CRE_CIS: Attagene CIS-FACTORIAL HepG2 Assay for human cAMP Responsive Element (CRE) binding protein 3 (AID 2282926). Conditions: HepG2 CRE cis-reporter, Attagene multiplexed mRNA; actives raise or lower the signal. The method in brief: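 Liver-derived HepG2, transfected with a CRE-containing reporter panel, exposed 24 h; transcript levels sized and quantified by capillary electrophoresis of labelled amplicons; signal changes either way referenced to vehicle.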
Consider `Nc1ccc(N=Nc2ccccc2)cc1`, for which the outcome was inactive.

Turning to `O=C(O)C1C2CCC(O2)C1C(=O)O` (stereo not drawn), the AC50 is 80.7 µM (active).

Consider `O=C(Nc1ccccc1)c1ccccc1I`, for which the compound was called inactive.

As to `CC(O)CCO` (stereo not drawn), the call was inactive.

As for `CC(C)(C)OOC(C)(C)CCC(C)(C)OOC(C)(C)C`, the call was inactive. As to `O=C(Oc1ccc(Br)cc1)N1CCN2CCC1CC2`, the outcome was inactive. Still for that read-out and setting: in the case of `[O-][Cl+]O` it was “inactive”; in that of `Nc1ccc(Cl)cc1N`, “inactive”.

As to `COc1cc(C=O)cc2c1[C@H](COC(N)=O)[C@]1(OC(C)=O)ON2C[C@H]2[C@@H]1N2C(C)=O`, the AC50 was 33.4 µM (active). As to `Nc1ccc([N+](=O)[O-])cc1`, the result was inactive. As for `OCCCBr`, the outcome was inactive. For `CNC(=O)Oc1cccc2c1OC(C)(C)C2`, the compound was called inactive.

As for `N#CC(Br)(Br)C(N)=O`, the call was inactive. Take `Clc1ccc(C(c2ccc(Cl)cc2)C(Cl)Cl)cc1`: the AC50 was 54.5 µM (active).

On to `Cc1ccc(N=C=O)cc1N=C=O`, for which the outcome was inactive.

`c1ccc2c(c1)-c1cccc3cccc-2c13`: the result was inactive.

Consider `ClC1=C(Cl)C2(Cl)C3C(Cl)C=CC3C1(Cl)C2(Cl)Cl` (stereo not drawn), for which the outcome was inactive. Take `COC(=O)c1ccccc1N`: the outcome was inactive. For `c1ccc(NNc2ccccc2)cc1`, the result was inactive. On to `c1ccc(C2CO2)cc1` (stereo not drawn), for which the compound was classed as inactive.

On to `c1ccc2c(c1)oc1ccccc12`, for which the compound was called inactive.

`O=Cc1ccco1`: the call was inactive. For the compound `CCC(C)c1ccc(O)cc1` (stereo not drawn), the AC50 was 59.7 µM (active). As to `CCOc1cccc(C2(N3CCN(c4ccccc4)CC3)CCC(C)CC2)c1` (stereo not drawn), the compound was called inactive. `COP(=S)(OC)SCN1C(=O)c2ccccc2C1=O`: the outcome was inactive.

For `[Cl-].[Cl-].[Hg+2]`, the call was inactive. As for `CCN(CC)N=O`, the call was inactive.

On to `O=C(N[C@H](c1ccccc1)[C@@H]1CN2CCC1CC2)c1c(Cl)ccc(C(F)(F)F)c1Cl`, for which the compound was called inactive.

As usually defined, the AC50 is the concentration giving half of the maximal activity seen.
